Percent Effect data for 40 molecules are collected here from ChEMBL document CHEMBL3988442, “University of Dundee, Small-Polar-MMV Screening Library” (2021).

One assay addresses T1, Aspartate--tRNA(Asp/Asn) ligase (Mycobacterium tuberculosis (strain ATCC 25618 / H37Rv)) (UniProt P9WFW3).
T1 sequence (whole entry): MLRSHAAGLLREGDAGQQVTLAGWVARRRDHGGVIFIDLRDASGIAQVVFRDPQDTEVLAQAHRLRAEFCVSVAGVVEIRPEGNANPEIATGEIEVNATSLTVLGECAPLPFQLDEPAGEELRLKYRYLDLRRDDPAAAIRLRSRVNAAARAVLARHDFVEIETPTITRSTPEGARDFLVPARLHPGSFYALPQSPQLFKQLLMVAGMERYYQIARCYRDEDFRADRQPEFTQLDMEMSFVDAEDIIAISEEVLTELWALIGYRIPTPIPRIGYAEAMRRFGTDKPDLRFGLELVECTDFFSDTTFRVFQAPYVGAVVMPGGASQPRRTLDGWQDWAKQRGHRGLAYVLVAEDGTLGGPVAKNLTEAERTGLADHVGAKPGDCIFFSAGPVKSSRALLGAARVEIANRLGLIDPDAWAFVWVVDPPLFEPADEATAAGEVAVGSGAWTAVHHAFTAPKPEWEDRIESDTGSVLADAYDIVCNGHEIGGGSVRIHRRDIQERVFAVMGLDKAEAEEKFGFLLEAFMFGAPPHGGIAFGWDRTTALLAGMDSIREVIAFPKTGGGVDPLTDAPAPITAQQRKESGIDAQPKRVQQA
Kind of assay: Assay for Asp RNA synthetase-1 from Mycobacterium tuberculosis. More on the design: scale not given: direction of the effect not stated beside the values. In kind it is functional. The settings on record: 30 µM.
As for `Cc1cc(C)n(CC2CN(Cc3cscn3)CCO2)n1` (stereo not given), the Percent Effect was -1.81%.
Turning to `O=C(NCC1(N2CCOCC2)CCSC1)Nc1ccc(F)cc1` (stereo not given), the Percent Effect is 2%.
The same measure, in the same setting: the result for `Clc1ccccc1CN1CCc2nc(C3CCCCN3)ncc2C1` (stereo not given) reads 1.4%; that for `CNC(=O)c1cc2c(nc1NCC1CC1)CCN(c1ccncn1)CC2`, -4.09%; that for `O=C(COCc1nc(-c2ccncc2)no1)NC1CCCCC1`, 2.71%.
On the same count and under the same terms, then `Cc1ccc(CN2CCC(F)(F)C3(CCN(c4cnccn4)C3)C2)o1` (stereo not given), with 5.56%; and `CN(C)C(=O)N1CCN(Cc2ccccc2)[C@@H]2CS(=O)(=O)C[C@@H]21`, with 0.569%.
On the same count and under the same terms, the result for `CCN1CCOC(CNCc2ccccn2)C1` (stereo not given) reads 1.04%; that for `Cc1ccccc1N1CCCN(C(=O)CCCS(N)(=O)=O)CC1`, 6.58%; that for `O=C(COc1cccc2c1CCC2=O)NCCOc1ccccc1`, 12.7%.
Take `CC(Cn1ccnc1)NC(=O)N1CCN(Cc2cccnc2)CC1` (stereo not given): the Percent Effect turned out to be 0.189%.
Consider `CCCc1n[nH]c(C2CN(CCn3cccn3)CCO2)n1` (stereo not given), for which the Percent Effect turned out to be 3.43%.
With `CCC1c2ccsc2CCN1C(=O)NCc1cc[nH]n1` (stereo not given), the Percent Effect was -1.83%.
Still for that read-out and setting: the result for `CCc1nc(CN2CCCN(C(=O)C(C)COC)CC2)cs1` (stereo not given) reads -0.303%; that for `Cc1csc2c(N3CCC(NCCCc4ccncc4)CC3)ncnc12`, 8.8%.
On to `CCCNCC1(O)CCCN(Cc2cccc(C)c2)C1=O` (stereo not given), for which the Percent Effect is -0.345%.
Same read-out and setting: the result for `c1cnc(N2CCOCC3(CCCN(CC4CC4)C3)C2)cn1` (stereo not given) reads 0.0873%; that for `Cc1cc(CN2CCOCS2(=O)=O)ccc1F`, 1.64%.
Still for that read-out and setting: the result for `O=C([C@H]1C[C@H]2OCC[C@H]2N(C(=O)c2ccncc2)C1)N1CCCCO1` reads -3.79%; that for `CCS(=O)(=O)N1C[C@H]2C[C@H](C(=O)N(C)C)[C@@H](C1)O2`, 3.87%.

The target in another assay is Shiga toxin 2 (Escherichia coli O157:H7) (UniProt P09385+P09386). As to the kind of experiment: E. coli 0.157:H7 Shiga Toxin SOP - stx2 screening assay. In kind it is functional. Further details: scale not given: direction of the effect not stated beside the values. Conditions: 30 µM.
Take `c1cnn(CC2CCCCN2Cc2cn3ccsc3n2)c1` (stereo not given): the Percent Effect was -12.1%.
Still for that read-out and setting: the result for `Cn1ncc2c1NC(=O)CC2c1ccccc1Cl` (stereo not given) reads 6%; that for `N#Cc1c(F)cccc1N1CCC(NS(=O)(=O)c2cccs2)CC1`, -25.2%; that for `Cc1cc(C)n(C2CCCN(C(=O)c3c(C)c(C)n[nH]c3=O)C2)n1` (stereo not given), 2.19%.
Still for that read-out and setting: then `CN1CCC(c2ncc3c(n2)CCN(C(=O)CC2C=CCC2)C3)CC1` (stereo not given), with -1.54%; and `O=C(c1cnoc1)N1CCC[C@]2(C[C@@H](OCc3ccccn3)CO2)C1`, with -20.4%.
For `CS(=O)(=O)CCSc1cccc(C#N)c1`, the Percent Effect came out at 4.17%.
The same measure, in the same setting: the result for `Cc1cnc(C(=O)N2C[C@@H]3CN(CC4CCCC4)CCO[C@@H]3C2)cn1` reads -21.5%.
On to `Cc1nccc(-c2cccc(NCC(=O)N3CCNC3=O)c2)n1`, for which the Percent Effect came out at 8.66%.
Consider `O=C(Cc1c[nH]c2ccccc12)N1CCC(Nc2cccnn2)CC1`, for which the Percent Effect was -4.79%.
Same read-out and setting: then `Fc1ccc(CN2CCC(c3nccnc3-n3ccnc3)CC2)cc1`, with -0.684%.
With `CC(C)c1cc(NC(=O)CN2CCc3cncnc3C2)on1`, the Percent Effect was determined as 5.67%.
Still for that read-out and setting: then `CNS(=O)(=O)Cc1ccc(CNC(=O)Nc2cn[nH]c2)cc1`, with -4.62%; and `Cc1cc(CC(=O)N2CCCC2c2nc(C(C)C)no2)on1` (stereo not given), with 8.6%; and `CCOCc1cccc(S(=O)(=O)N2CCSCC2)c1`, with -4.15%.
On the same count and under the same terms, then `CC(=O)N1CCN(C(=O)c2cnn(-c3ccccc3Cl)c2)CC1`, with 14.3%; and `Cn1nc(C#N)c2c1CN(C(=O)c1cccnc1)CCC2`, with -7.73%.
Same read-out and setting: then `CC(OCC(F)(F)F)C(=O)Nc1ccc(-n2cncn2)nc1` (stereo not given), with 13.4%.
Turning to `N#Cc1ccnc(N2CCN(Cc3cccc(F)c3)CC2)c1`, the Percent Effect amounted to 12.2%.
Take `Cn1cc(CN2CCn3c(CNC(=O)c4cccn4C)cnc3C2)cn1`: the Percent Effect was -22.6%.
Still for that read-out and setting: then `Cc1cc(C)n(CC2CN(Cc3cscn3)CCO2)n1` (stereo not given), with -3.38%; and `O=C(NCC1(N2CCOCC2)CCSC1)Nc1ccc(F)cc1` (stereo not given), with -8.73%.
As for `Clc1ccccc1CN1CCc2nc(C3CCCCN3)ncc2C1` (stereo not given), the Percent Effect is -35.9%.
Same read-out and setting: the result for `CNC(=O)c1cc2c(nc1NCC1CC1)CCN(c1ccncn1)CC2` reads -30.7%; that for `O=C(COCc1nc(-c2ccncc2)no1)NC1CCCCC1`, -15.1%; that for `Cc1ccc(CN2CCC(F)(F)C3(CCN(c4cnccn4)C3)C2)o1` (stereo not given), -6.62%.
On the same count and under the same terms, the result for `CN(C)C(=O)N1CCN(Cc2ccccc2)[C@@H]2CS(=O)(=O)C[C@@H]21` reads -3.78%; that for `CCN1CCOC(CNCc2ccccn2)C1` (stereo not given), 12.2%.
As for `Cc1ccccc1N1CCCN(C(=O)CCCS(N)(=O)=O)CC1`, the Percent Effect is -25.7%.
The same measure, in the same setting: then `O=C(COc1cccc2c1CCC2=O)NCCOc1ccccc1`, with -35%; and `CC(Cn1ccnc1)NC(=O)N1CCN(Cc2cccnc2)CC1` (stereo not given), with 6.15%.
Turning to `CCCc1n[nH]c(C2CN(CCn3cccn3)CCO2)n1` (stereo not given), the Percent Effect came out at 6.67%.
Same read-out and setting: then `CCC1c2ccsc2CCN1C(=O)NCc1cc[nH]n1` (stereo not given), with -35%.
Still for that read-out and setting: the result for `CCc1nc(CN2CCCN(C(=O)C(C)COC)CC2)cs1` (stereo not given) reads -63.3%; that for `Cc1csc2c(N3CCC(NCCCc4ccncc4)CC3)ncnc12`, -69.6%; that for `CCCNCC1(O)CCCN(Cc2cccc(C)c2)C1=O` (stereo not given), 0.574%.
On the same count and under the same terms, then `c1cnc(N2CCOCC3(CCCN(CC4CC4)C3)C2)cn1` (stereo not given), with -8.06%.
Take `Cc1cc(CN2CCOCS2(=O)=O)ccc1F`: the Percent Effect is 3.93%.
The same measure, in the same setting: the result for `O=C([C@H]1C[C@H]2OCC[C@H]2N(C(=O)c2ccncc2)C1)N1CCCCO1` reads -6.05%.
On the same count and under the same terms, the result for `CCS(=O)(=O)N1C[C@H]2C[C@H](C(=O)N(C)C)[C@@H](C1)O2` reads -5.91%.
